Bioassay records (PubChem BioAssay)
D1 antagonist = human D1 dopamine receptor antagonism; 360,000 compounds, 3.2% hits; P21728; activity change, negative = inhibition, % at 10 µM; HEK293 TREx D1 cells, calcium flux, dopamine EC80; stronger effect = lower value; in the data active = activity change below about -30%; note: % is set by controls: 0 for no effect and ±100 for the full control effect
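Inducible Hek293 Trex D1 cells (tetracycline, overnight, 30 C). Calcium dye 30–90 min RT. Antagonist mode: EC80 dopamine added after 180 s compound read.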
TRHR ag = activates the human TRH receptor | TRHR cells, calcium flux fluo-8, FDSS agonist mode | activation, % at 2 µM | 360,000 compounds, 0.18% hits | AID 493084; note: 0% is about no effect
Target sequence (P34981 whole entry, looked up): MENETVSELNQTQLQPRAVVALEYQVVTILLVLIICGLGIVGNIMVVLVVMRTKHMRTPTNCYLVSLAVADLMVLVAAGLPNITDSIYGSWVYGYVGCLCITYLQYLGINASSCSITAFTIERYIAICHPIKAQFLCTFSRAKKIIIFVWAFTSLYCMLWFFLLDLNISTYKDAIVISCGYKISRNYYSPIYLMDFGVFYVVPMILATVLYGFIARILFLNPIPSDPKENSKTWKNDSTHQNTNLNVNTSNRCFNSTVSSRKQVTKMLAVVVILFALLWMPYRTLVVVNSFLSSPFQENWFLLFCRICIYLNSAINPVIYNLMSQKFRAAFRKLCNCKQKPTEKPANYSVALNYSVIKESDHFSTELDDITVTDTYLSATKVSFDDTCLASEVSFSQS
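TRHR-expressing cells loaded with fluo-8 calcium dye; 23 nL library compound pin-transferred, kinetic FDSS fluorescence (Ex 480/Em 530) recorded about 180 s for agonist-induced calcium release, before a 10 nM TRH EC20 addition for potentiator mode.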
D1 potentiator = human D1 dopamine receptor positive modulation. P21728. HEK293 TREx D1 cells, calcium flux, dopamine EC20 potentiation. potentiation, % at 10 µM. 360,000 compounds, 0.036% hits. AID 504651; in the data active = potentiation above about 30%; note: 0% is about no effect
TRHR enhancer = TRH receptor (human) allosteric enhancement. P34981. TRHR cells, fluo-8 calcium fluorescence, EC20 TRH enhancement. enhancement, % at 2 µM. 360,000 compounds, 0.66% hits. AID 493056; in the data active = enhancement above about 30%; note: 0% is about no effect
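TRHR-expressing cells loaded with fluo-8 calcium dye were read kinetically (ex 480/em 530) during compound addition, then stimulated with an EC20 of TRH (10 nM final). Enhancement of the Gq-mediated intracellular calcium response was scored.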
Epigenetic derep = derepresses silenced GFP reporter in murine cells; murine LDR cells, GFP reporter derepression, 30 h; Potency, µM (top dose mostly 53.9 µM), inactives show at the highest dose GFP activation, hits mostly activators; AID 1865; 280,000 compounds, 0.2% hits; active = well fitted activation curve with a large enough effect; note: potency is the fitted concentration of half-maximal effect; % of control where 0% means no effect; nearly all actives have a fitted effect of over 60% in size
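Derepression of a silenced CMV-GFP reporter in murine LDR cells is scored by enumerating GFP-positive cells with a laser-scanning microplate cytometer after 30 hours of treatment at 37 C.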
D1 agonist = activates the human D1 dopamine receptor. AID 504660. P21728. HEK293 T-REx D1 cells, calcium flux, agonist mode. activation, % at 2 µM. 360,000 compounds, 1% hits; note: 0% is about no effect
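Tetracycline-induced HEK293 TREx D1 cells, force-coupled to calcium signalling, were dye-loaded with a no-wash calcium kit. Compound was pin-added after a 10 s baseline. Fluorescence was read kinetically at 1 cycle/s for 180 s, with calcium rises flagged as agonism.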
Starred values were filed as active, the others as inactive; ? = inconclusive; · = not tested or not shown. This is a sample that favours compounds with a hit; in the whole collection about 4.6% have one here. Cut-off read from the data, not from the text of the source, unless noted: active = activation above about 30%; inactive = the rest.

SMILES	D1 antagonist	TRHR ag	D1 potentiator	TRHR enhancer	Epigenetic derep	D1 agonist
Cc1cc2nc(-c3cc(NC(=O)c4cc5ccccc5o4)ccc3Cl)oc2cc1C	-20	3	-1	-3	1%	0
CC(NCC(O)COc1ccc2ccccc2c1)c1ccccc1 (centres undefined)	2	2	1	15	·	42*
CN1C(=O)c2ccc(NC(=O)CSc3ccccc3)cc2C1=O	-8	-1	-3	27	·	0
CC(C)C(=O)NCCSc1c[nH]c2ccccc12	-87*	0	-10	11	-1%	0
O=C(CSc1ccc2ccccc2c1)Nc1ccncc1	·	0	-4	0	2%	12
Cc1oc2ccc(O)c(CN3CCCC3)c2c1C(=O)Nc1ccc(C(C)C)cc1	23	0	2	10	-2%	9
C/C(N)=C(/C#N)C(=O)CSc1nnnn1-c1ccccc1	0	0	0	1	-3%	2
Cc1nn(C)cc1/C=N/NC(=O)C1(O)c2ccccc2-c2ccccc21	-34*	1	-6	-2	-3%	1
CCOc1ccc(CNC(=O)c2ccc3c(c2)nc2n3CCC(C)C2)cc1OC (centres undefined)	-4	0	-1	5	-1%	0
CCN1Cc2c(/C=C/c3ccccc3)nc3ccc(OC)cc3c2N(c2cccc(Cl)c2)C1	-63*	5	-13	-4	?	6
N#C/C(=C\c1ccc(N2CCCCC2)o1)C(N)=O	0	21	-7	7	7%	37*
O=C1/C(=C/C=C/c2ccccc2)Oc2c1ccc(O)c2CN1CCN(CCO)CC1	3	13	1	0	0%	17
C/C(=N/NC(=O)c1ccc2c(c1)OCCO2)c1ccc([N+](=O)[O-])cc1	-52*	-1	-8	-3	4%	1
O=[N+]([O-])C(C1CCS(=O)(=O)C1)C1CCS(=O)(=O)C1 (centres undefined)	-33*	0	-4	4	-1%	1
CS(=O)(=O)N1CCC(C(=O)Nc2ccc(Cl)c(Cl)c2)CC1	-59*	4	-5	-12	-2%	20
COc1ccc(NC(=O)c2cn3c4c(ccc(Cl)c4c2=O)OC(C)C3)cc1OC (centres undefined)	16	-1	8	50*	18µM*	3
COc1ccc(-c2noc(CC(=O)N(C)c3cccc(C)c3)n2)cc1	-5	0	-4	-6	-2%	2
COc1ccccc1N1N=C(C(=O)c2ccccc2)C2C(=O)N(c3ccc(Br)cc3)C(=O)C21 (centres undefined)	-9	12	0	-3	0%	46*
CCOC(=O)c1cc2c(ccn2C)n1CC(=O)N(Cc1ccccc1)c1ccc(F)cc1	-37*	0	0	3	-1%	2
CCOc1ccc2c(c1)c(=O)c(C(=O)c1ccc(CC)cc1)cn2CC(=O)Nc1cccc(Cl)c1	14	-2	-1	3	6%	6
O=C(CCS(=O)(=O)c1ccccc1)N1CCN(c2cccc(C(F)(F)F)c2)CC1	-20	-1	-10	-6	·	21
COC(=O)CN(C(=O)CSc1nnc(-c2cccc(OC)c2)o1)c1ccc(OC)cc1	0	0	3	6	5%	3
CC(C)OC(=O)CC(=O)c1sc2nc3c(cc2c1N)CN(C)CC3	-6	0	0	38*	-1%	20
Cc1cc(SCC(=O)Nc2ccc(C(F)(F)F)cc2)nc(=O)[nH]1	·	1	1	12	-1%	0
CCOc1cc(N2CCOCC2)c(OCC)cc1NC(=O)CCC1CCCC1	-31*	0	-6	-3	0%	2
Cc1cc(=O)oc2cc(OCC(=O)OCC(=O)Nc3ccccc3F)ccc12	-7	0	-4	-1	-4%	10
O=C(NC(=S)Nc1ccccn1)c1cccc([N+](=O)[O-])c1	-55*	0	-6	-6	2%	0
COC(=O)c1ccccc1NC(=O)c1cc(C)nc2c1c(C)nn2-c1ccc(C)cc1	-9	0	-3	1	0%	3
